Structures can show the parent of a compound that is named as a salt.
Each compound was assayed on Saccharomyces cerevisiae BY4741 SeMeCo community (assay: z-score of subpopulation abundance vs DMSO median, subpopulation auxotrophic for LUM; higher = larger share of this subpopulation than in DMSO controls). Conditions: 10 µM; 24 h; SM minimal medium; subpopulation (auxotrophy): LUM.
In short: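 A Saccharomyces cerevisiae BY4741 community carried four plasmids, each restoring one auxotrophy and encoding a distinct fluorescent protein. It was pre-grown overnight to OD600 1.0, diluted to 0.3, and 70 µl was added to 384-well plates acoustically predosed with library drugs (10 µM final), then grown 24 h in minimal SM medium. Cells were paraformaldehyde-fixed and imaged by automated confocal microscopy, with single-auxotroph fluorescent strains setting thresholds and autofluorescence correction. Each subpopulation's abundance was scored as a z-score against the vehicle-well median.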

Structure (SMILES)	z-score of subpopulation abundance
CN(C)[C@@H](CCOc1cccc2ccccc12)c1ccccc1 [Dapoxetine HCl]	0.92
CC1(C)S[C@@H]2[C@H](NC(=O)Cc3ccccc3)C(=O)N2[C@H]1C(=O)O.CCN(CC)CCOC(=O)c1ccc(N)cc1 [Penicillin G Procaine]	1.6
CC(=O)Oc1ccccc1C(=O)O [Aspirin]	-0.25
Nc1ccc(S(=O)(=O)Nc2ccnn2-c2ccccc2)cc1 [Sulfaphenazole]	-0.28
CCN1CCC[C@H]1CNC(=O)c1cc(S(N)(=O)=O)ccc1OC [Levosulpiride]	0.3
CN1CCN(CCCN2c3ccccc3Sc3ccc(C(F)(F)F)cc32)CC1 [Trifluoperazine 2HCl]	0
COc1ccc2c(c1)c(CC(=O)OCC(=O)O)c(C)n2C(=O)c1ccc(Cl)cc1 [Acemetacin]	-0.15
CC[C@H]1OC(=O)[C@H](C)[C@@H](O[C@H]2C[C@@](C)(OC)[C@@H](O)[C@H](C)O2)[C@H](C)[C@@H](O[C@@H]2O[C@H](C)C[C@H](N(C)C)[C@H]2O)[C@](C)(O)C[C@@H](C)CN(C)[C@H](C)[C@@H](O)[C@]1(C)O [Azithromycin]	0.31
Clc1ccccc1C(c1ccccc1)(c1ccccc1)n1ccnc1 [Clotrimazole]	5.41
CO/N=C(\C(=O)N[C@@H]1C(=O)N2C(C(=O)O)=C(CSc3nc(=O)c(O)nn3C)CS[C@H]12)c1csc(N)n1 [Ceftriaxone Sodium Trihydrate]	-0.43
C[C@H](NCc1ccc(OCc2cccc(F)c2)cc1)C(N)=O [Safinamide]	0.42
CCOC(=O)C1=C(C)NC(C)=C(C(=O)OC)C1c1cccc(Cl)c1Cl (stereo not given) [Felodipine]	-4.09
C[C@@H](O)[C@H]1C(=O)N2C(C(=O)O)=C([C@H]3CCCO3)S[C@H]12 [Faropenem Sodium]	0.85
O=C1CCc2cc(OCCCCc3nnnn3C3CCCCC3)ccc2N1 [Cilostazol]	-0.52
Nc1nc2ccc(OC(F)(F)F)cc2s1 [Riluzole]	-0.13
NC(=O)N1c2ccccc2CC(=O)c2ccccc21 [Oxcarbazepine]	0.55
CCCCC(F)(F)[C@@]1(O)CC[C@H]2[C@@H](CC(=O)[C@@H]2CCCCCCC(=O)O)O1 [Lubiprostone]	-0.67
CCN(CC)CCOC(=O)c1ccc(N)cc1 [Procaine HCl]	0.14

Structure (SMILES)	z-score of subpopulation abundance
O=C(O)CCC(=O)Nc1ccc(S(=O)(=O)Nc2nccs2)cc1 [Succinylsulfathiazole]	-0.95
N[C@@H]1CONC1=O [D-Cycloserine]	0.83
COc1ccc2cc(C(=O)O)ccc2c1 [6-Methoxy-2-naphthoic acid]	-0.89
CCC(=O)c1c(O)cc(O)cc1O [Flopropione]	-0.46
Oc1c(Cl)cc(Cl)c(Cl)c1Cc1c(O)c(Cl)cc(Cl)c1Cl [Hexachlorophene]	2.37
CCCCCCCCc1ccc(CCC(N)(CO)CO)cc1 [Fingolimod]	-1.47
CC1(C)S[C@@H]2[C@H](NC(=O)[C@H](N)c3ccc(O)cc3)C(=O)N2[C@H]1C(=O)O [Amoxicillin]	0.09
CCCc1nc(C)c2c(=O)nc(-c3cc(S(=O)(=O)N4CCN(CC)CC4)ccc3OCC)[nH]n12 [Vardenafil HCl Trihydrate]	-0.24
CC[C@@]1(O)C(=O)OCc2c1cc1n(c2=O)Cc2cc3c(CN(C)C)c(O)ccc3nc2-1 [Topotecan HCl]	-0.62
CCC(C)(C)C(=O)O[C@H]1C[C@@H](C)C=C2C=C[C@H](C)[C@H](CC[C@@H]3C[C@@H](O)CC(=O)O3)[C@H]21 [Simvastatin]	1.33
CO/N=C(\C(=O)N[C@@H]1C(=O)N2C(C(=O)O)=C(CSc3nc(C)c(CC(=O)O)s3)CS[C@H]12)c1csc(N)n1 [Cefodizime Sodium]	-0.74
CNCC[C@H](Oc1cccc2ccccc12)c1cccs1 [Duloxetine]	-0.47
C1N2CN3CN1CN(C2)C3 [Methenamine]	0.29
O=C(Nc1cccc(C2=NCCN2)c1)Nc1cccc(C2=NCCN2)c1 [Imidocarb dipropionate]	-0.67
C[C@H]1c2cccc(O)c2C(O)=C2C(=O)[C@]3(O)C(O)=C(C(N)=O)C(=O)[C@@H](N(C)C)[C@@H]3[C@@H](O)[C@@H]21 [Doxycycline]	-0.15
CCc1c2c(nc3ccc(OC(=O)N4CCC(N5CCCCC5)CC4)cc13)-c1cc3c(c(=O)n1C2)COC(=O)[C@]3(O)CC [Irinotecan HCl Trihydrate]	0.14
C/C=C\c1ccc(O)c(OC)c1 [Isoeugenol]	0.33

Source: the supplement of paper PMC8975748
